From the supplement of paper PMC6522484
± gives the standard deviation of the averaged measurements.

Assays:
DLD1 [1] = assay: cell viability (CellTiter-Glo) relative to plate median (fraction of plate median); higher = more viable cells; details: 5 µM; treatment time 24 h; reporter: 7TFP
How it was run: (§1)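 For this screen, colorectal cancer cell lines carrying stable lentiviral TCF/Wnt firefly luciferase reporters, either 7TFP or TCF4/Wnt, were seeded into 384-well plates. A day's wait of 24 h preceded addition of library compounds at a final 5 µM, which stayed on the cells for 24 h. Firefly luciferase or CellTiterGlo luminescence, read on parallel plates, was normalised to the plate median per well, and the reported value is the mean of two independent replicates.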

HCT116 = assay: as above; details: 5 µM; treatment time 24 h; reporter: TCF4/Wnt
How it was run: as §1

SW480 [2] = assay: as above; details: 5 µM; treatment time 24 h; reporter: 7TFP
How it was run: as §1

DLD1 [3] = assay: TCF/Wnt firefly luciferase reporter signal relative to plate median (fraction of plate median); higher = higher Wnt reporter signal; details: 5 µM; treatment time 24 h; reporter: 7TFP
How it was run: as §1

SW480 [4] = assay: as above; details: 5 µM; treatment time 24 h; reporter: 7TFP
How it was run: as §1

| Compound | cell viability (DLD1 [1]) | cell viability (HCT116) | cell viability (SW480 [2]) | TCF/Wnt firefly luciferase reporter signal (DLD1 [3]) | TCF/Wnt firefly luciferase reporter signal (SW480 [4]) |
| --- | --- | --- | --- | --- | --- |
| CCC1(C)OC(=O)N(C)C1=O (stereo not given) | 1.04 ± 0.014 | 0.873 ± 0.078 | 0.908 ± 0.0028 | 0.965 ± 0.0085 | 0.956 ± 0.076 |
| CO/N=C(\C(=O)N[C@@H]1C(=O)N2C(C(=O)OCOC(=O)C(C)(C)C)=C(/C=C\c3scnc3C)CS[C@H]12)c1csc(N)n1 | 1.025 ± 0.0071 | 0.985 ± 0.0042 | 0.901 ± 0.0071 | 0.809 ± 0.029 | 0.854 ± 0.14 |
| COCCCOc1cc(C[C@@H](C[C@H](N)[C@@H](O)C[C@H](C(=O)NCC(C)(C)C(N)=O)C(C)C)C(C)C)ccc1OC | 0.99 ± 0.029 | 0.962 ± 0.068 | 0.974 ± 0.0057 | 0.991 ± 0.07 | 1.07 ± 0.021 |
| O=C(O)CN(CCN(CC(=O)O)CC(=O)O)CC(=O)O.[Na+].[Na+].[Na+] | 0.914 ± 0.021 | 0.948 ± 0.088 | 1.01 ± 0.035 | 1.02 ± 0.12 | 1.11 ± 0.13 |
| CC(NCCC(c1ccccc1)c1ccccc1)c1ccccc1 (stereo not given) | 0.982 ± 0.04 | 1.02 ± 0.021 | 1 ± 0.051 | 0.9435 ± 0.0035 | 0.92 ± 0.015 |
| CC(C)=CCC[C@@H](C)[C@H]1CC[C@@]2(C)C3=C(CC[C@]12C)[C@@]1(C)CC[C@H](O)C(C)(C)[C@@H]1CC3 | 1 ± 0.029 | 1.01 ± 0.12 | 0.994 ± 0.0085 | 0.952 ± 0.023 | 0.83 ± 0.05 |
| COc1ccc(C(C)=O)c(O)c1 | 1 ± 0.037 | 1.04 ± 0.09 | 1.05 ± 0.014 | 1.06 ± 0.071 | 1.03 ± 0.068 |
| O=C(O)c1cc(=O)c(O)c2c(O)c(O)c(O)cc2c1 | 0.948 ± 0.066 | 0.82 ± 0.04 | 1 ± 0.05 | 0.806 ± 0.25 | 0.993 ± 0.12 |
| CN(C)CCOC(c1ccccc1)c1ccccc1 | 1.04 ± 0.028 | 1.06 ± 0.092 | 0.955 ± 0.013 | 1.2 | 1.19 ± 0.085 |
| CN(C)CCN(Cc1cccs1)c1ccccn1 | 1.08 ± 0.028 | 1.04 ± 0.18 | 1 ± 0.015 | 1.01 ± 0.056 | 1.03 ± 0.028 |
| CCc1ccc(CCOc2ccc(CC3SC(=O)NC3=O)cc2)nc1 (stereo not given) | 0.923 ± 0.048 | 0.904 ± 0.07 | 0.983 ± 0.096 | 1.015 ± 0.0071 | 1.07 ± 0.057 |
| CC(C(=O)O)[C@H]1CCC2C3CC=C4C[C@@H](O)CC[C@]4(C)C3CC[C@@]21C (stereo partly drawn) [3beta-HYDROXY-23,24-BISNORCHOL-5-ENIC ACID] | 1.09 ± 0.057 | 1.05 ± 0.071 | 0.999 ± 0.016 | 1.01 ± 0.021 | 1.09 ± 0.028 |
| CC(=O)C1=C(CO)C(=O)c2cccc(O)c2C1=O [Bhimamycin E] | 1.05 ± 0.042 | 1.04 ± 0.068 | 0.9945 ± 0.0021 | 0.983 ± 0.14 | 1.01 |
| Nc1ccc(S(=O)(=O)Nc2nccs2)cc1 | 1.01 ± 0.031 | 0.911 ± 0.028 | 1.065 ± 0.0071 | 0.999 ± 0.072 | 1.055 ± 0.0071 |
| CO[C@@]12[C@H](COC(N)=O)C3=C(C(=O)C(C)=C(N)C3=O)N1C[C@@H]1N[C@@H]12 | 1.12 ± 0.057 | 1.01 | 1.25 ± 0.021 | 0.974 ± 0.094 | 0.843 ± 0.13 |
